Experimental data as given in PubChem BioAssay (Tox21).
Values without a mark were called inactive. Inconclusive results are not listed. The source made the active and inactive calls. The call rests on the fitted dose curve; in most records, active means well fitted curve in the direction sought with a large enough effect in the repeat runs; inconclusive means weak or mixed curves; inactive means no such curve, though single readings can be large; an effect the other way counts as inactive or inconclusive.
Further: nearly all actives have a fitted effect of over 50% in size.
On the % scale 0 is the no-effect control and ±100 the full control effect; potency means the concentration at half of the fitted maximal effect.

Assay: A CellTox Green Cytotoxicity Assay to monitor cytotoxicity in HEK293 cells - 0 hour (AID 1224869)
Details: CellTox Green fluorescence; series mostly up to 76.8 µM; cytotoxicity: at the top concentration
In short: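 Fluorescence from a DNA-binding dye excluded by viable cells was measured repeatedly in the same HEK293 wells (600 cells/well) during continuous compound exposure at 37 C. Each assay gives one read point: 0, 8, 16, 24, 32 or 40 h.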
In the case of CN1CCN2c3ccccc3Cc3ccccc3C2C1 (stereo not drawn), the “cytotoxicity” value is reported as -3.78% [at 35.3 µM].
COc1cc2nc(N3CCN(C(=O)c4ccco4)CC3)nc(N)c2cc1OC showed a cytotoxicity of 2.18% [at 15.8 µM].
In the case of CNc1ccc([N+](=O)[O-])cc1, the “cytotoxicity” value is reported as 5.41%.
For Clc1ccnc(Cl)n1, the “cytotoxicity” value was 1.38%.
With CN1CCCCC1CCN1c2ccccc2Sc2ccc(S(C)=O)cc21 (stereo not drawn) the “cytotoxicity” value was -0.852% [at 35.3 µM].
For CCn1c2ccccc2c2cc([N+](=O)[O-])ccc21, the “cytotoxicity” value was 0.532%.
Work on O=C(O)O yielded a cytotoxicity of 2.74% [at 6.97 µM].
In the case of Cc1cc(C)c(/C=C2\C(=O)Nc3ccccc32)[nH]1, the Potency is reported as 10.7 µM (active).
With CCC(C)n1ncn(-c2ccc(N3CCN(c4ccc(OC[C@H]5CO[C@](Cn6cncn6)(c6ccc(Cl)cc6Cl)O5)cc4)CC3)cc2)c1=O (stereo partly drawn) the “cytotoxicity” value was 1.58% [at 35.3 µM].
For O=c1[nH]c(=O)n([C@H]2C[C@H](O)[C@@H](CO)O2)cc1F, the “cytotoxicity” value was -7.44% [at 35.3 µM].
In the case of COC1=C(OC)C(=O)C(CCCCCCCCCCO)=C(C)C1=O, the “cytotoxicity” value is reported as 3.12% [at 35.3 µM].
For C/C=C/C=C/COC(=O)C(C)C, the “cytotoxicity” value was -7.44%.
With CCCCCCCCCCCCOCCOCCOCCOCCOCCOCCOCCOCCOCCO the “cytotoxicity” value was -2.5% [at 35.3 µM].
For COc1c(C)c2c(c(O)c1C/C=C(\C)CCC(=O)OCCN1CCOCC1)C(=O)OC2, the “cytotoxicity” value was -0.16% [at 35.3 µM].
For Sc1nc2ccccc2s1, the “cytotoxicity” value was -1.05%.
In the case of CCC(C)(CCC(C)C)C(=O)[O][Sn]([CH3])([CH3])[O]C(=O)C(C)(CC)CCC(C)C (stereo not drawn), the “cytotoxicity” value is reported as 1.28%.
With CN1CCN(Cc2cc(-c3ccc4[nH]c(=O)oc4c3)co2)[C@@H](c2ccc(F)cc2)C1 the “cytotoxicity” value was 0.563%.
With CCCCC/C=C\C/C=C\CCCCCCCC(=O)O the Potency was “inactive”.
For COC(=O)C1=C(C)NC(C)=C(C(=O)OCCN2CCN(C(c3ccccc3)c3ccccc3)CC2)C1c1cccc([N+](=O)[O-])c1 (stereo not drawn), the “cytotoxicity” value was -2.71% [at 35.3 µM].
In the case of Cc1cc(=O)oc2cc(O)cc(O)c12, the “cytotoxicity” value is reported as 24.5%.
With Nc1cc(Cl)c(O)c(Cl)c1 the “cytotoxicity” value was -7.27%.
For Cc1cc(C(C)(C)C)c(O)c(C)c1Cn1c(=O)n(Cc2c(C)cc(C(C)(C)C)c(O)c2C)c(=O)n(Cc2c(C)cc(C(C)(C)C)c(O)c2C)c1=O, the “cytotoxicity” value was 1.47%.
In the case of CC[N+](CC)(CC)CCOc1ccc(/C=C/c2ccccc2)cc1, the “cytotoxicity” value is reported as -14.6% [at 35.3 µM].
In the case of C#C[C@]1(OC(C)=O)CC[C@H]2[C@@H]3CCC4=C/C(=N/O)CC[C@@H]4[C@H]3CC[C@@]21CC, the “cytotoxicity” value is reported as -2.62% [at 35.3 µM].
For C=CCCC(=O)/C=C/C1C(C)=CCCC1(C)C (stereo not drawn), the “cytotoxicity” value was -1.39%.
For CC(C)(C)c1csc(-c2cc3cc(OCc4ccccc4CC(=O)O)ccc3o2)n1, the “cytotoxicity” value was 4.44%.
In the case of O=c1[nH]c2ccccc2n1CCCN1CCN(C(c2ccccc2)c2ccccc2)CC1, the “cytotoxicity” value is reported as -0.465% [at 35.3 µM].
In the case of O=c1c(O)c(-c2ccc(O)cc2O)oc2cc(O)cc(O)c12, the “cytotoxicity” value is reported as 11%.
With CN(C)[C@@H](CCOc1cccc2ccccc12)c1ccccc1 the “cytotoxicity” value was -7.63% [at 35.3 µM].
For COC(=O)Nc1nc2ccc(C(=O)c3ccccc3)cc2[nH]1, the “cytotoxicity” value was -5.76% [at 35.3 µM].
In the case of Cc1ccc(O)c(O)c1, the “cytotoxicity” value is reported as 19.9%.

Assay: qHTS RealTime-Glo MT Cell Viability Assay in HepG2 cells - 40 hour (AID 1224870)
Details: RealTime-Glo luminescence; series mostly up to 76.8 µM; activity change, negative = cytotoxic: at the top concentration
In short: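 HepG2 cells (600/well) mixed with RealTime-Glo MT reagent, settled 5 h at 37 C/5% CO2 before compound addition. Nonlytic NanoLuc luminescence from viable-cell prosubstrate reduction read repeatedly during 40 h treatment at 37 C.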
For CCCCCC/C=C\CCCCCCCC(=O)O, the “activity change, negative = cytotoxic” value was -0.788%.
In the case of Clc1ccnc(Cl)n1, the “activity change, negative = cytotoxic” value is reported as 15.6%.
For CCCCC(CC)CN1CN(CC(CC)CCCC)CC(C)(N)C1 (stereo not drawn), the Potency was 21.3 µM (active).
For CN1CCCCC1CCN1c2ccccc2Sc2ccc(S(C)=O)cc21 (stereo not drawn), the “activity change, negative = cytotoxic” value was 1.3% [at 35.3 µM].
For CCn1c2ccccc2c2cc([N+](=O)[O-])ccc21, the “activity change, negative = cytotoxic” value was -8.97%.
In the case of Cc1cc(C)c(/C=C2\C(=O)Nc3ccccc32)[nH]1, the “activity change, negative = cytotoxic” value is reported as -15.7% [at 35.3 µM].
With CCCc1ccc(OCC(=O)N2CCN(C(=O)COc3ccc(CCC)cc3OC)CC2)c(OC)c1 the “activity change, negative = cytotoxic” value was -24.1% [at 35.3 µM].
With COc1c(C)c2c(c(O)c1C/C=C(\C)CCC(=O)OCCN1CCOCC1)C(=O)OC2 the “activity change, negative = cytotoxic” value was -3.12% [at 35.3 µM].
With Sc1nc2ccccc2s1 the “activity change, negative = cytotoxic” value was -0.977%.
With CCCCC/C=C\C/C=C\CCCCCCCC(=O)O the Potency was “inactive”.
With Cc1cc(=O)oc2cc(O)cc(O)c12 the “activity change, negative = cytotoxic” value was 5.68%.
With Nc1cc(Cl)c(O)c(Cl)c1 the “activity change, negative = cytotoxic” value was 5%.
For CC[N+](CC)(CC)CCOc1ccc(/C=C/c2ccccc2)cc1, the Potency was 23.9 µM (active).
For C#C[C@]1(OC(C)=O)CC[C@H]2[C@@H]3CCC4=C/C(=N/O)CC[C@@H]4[C@H]3CC[C@@]21CC, the “activity change, negative = cytotoxic” value was -4.52% [at 35.3 µM].
With C=CCCC(=O)/C=C/C1C(C)=CCCC1(C)C (stereo not drawn) the “activity change, negative = cytotoxic” value was -4.8%.
With CC(C)(C)c1csc(-c2cc3cc(OCc4ccccc4CC(=O)O)ccc3o2)n1 the “activity change, negative = cytotoxic” value was -9.88%.
In the case of O=c1[nH]c2ccccc2n1CCCN1CCN(C(c2ccccc2)c2ccccc2)CC1, the Potency is reported as 23.9 µM (active).
For O=c1c(O)c(-c2ccc(O)cc2O)oc2cc(O)cc(O)c12, the “activity change, negative = cytotoxic” value was -1.91%.
In the case of COC(=O)Nc1nc2ccc(C(=O)c3ccccc3)cc2[nH]1, the “activity change, negative = cytotoxic” value is reported as -17.4% [at 35.3 µM].
For CC1(C)[C@@H](O)CC[C@]2(C)[C@H]3C(=O)C=C4[C@@H]5C[C@@](C)(C(=O)O)CC[C@]5(C)CC[C@@]4(C)[C@]3(C)CC[C@@H]12, the “activity change, negative = cytotoxic” value was -0.683%.
In the case of CCO[C@@H]1O[C@H](C(COCc2ccccc2)OCc2ccccc2)[C@H](OCc2ccccc2)[C@H]1O (stereo partly drawn), the “activity change, negative = cytotoxic” value is reported as -6.81% [at 35.3 µM].
With Cc1ccc(O)c(O)c1 the “activity change, negative = cytotoxic” value was -5.27%.
